# The sample as a whole holds a higher share of the strongest signals than the screen did.
# B1: Strep tagII-anxA1 (Homo sapiens), P04083 (protein)
# chain: MAMVSEFLKQAWFIENEEQEYVQTVKSSKGGPGSAVSPYPTFNPSSDVAALHKAIMVKGVDEATIIDILTKRNNAQRQQIKAAYLQETGKPLDETLKKALTGHLEEVVLALLKTPAQFDADELRAAMKGLGTDEDTLIEILASRTNKEIRDINRVYREELKRDLAKDITSDTSGDFRNALLSLAKGDRSEDFGVNEDLADSDARALYEAGERRKGTDVNVFNTILTTRSYPQLRRVFQKYTKYSKHDMNKVLDLELKGDIEKCLTAIVKCATSKPAFFAEKLHQAMKGVGTRHKALIRIMVSRSEIDMNDIKAFYQKMYGISLCQAILDETKGDYEKILVALCGGN
# How the values were obtained:
# Experiment in all cases: glycan array binding signal (z-score within array); higher = stronger binding
# Details in all cases: glycan notation: IUPAC condensed, linker removed
# [1] = molecular target: Fuc(a1-2)Gal(b1-3)GlcNAc(b1-2)Man(a1-3)[Fuc(a1-2)Gal(b1-3)GlcNAc(b1-2)Man(a1-6)]Man(b1-4)GlcNAc(b1-4)[Fuc(a1-6)]GlcNAc
# Outline: (§1)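 Arrays were curated from the Consortium for Functional Glycomics database, 3228 in total, and kept only where the protein sequence was available. Binding is expressed as a within-array Z-score. This score was averaged across arrays of the same protein sequence at different concentrations or buffers and across linkers, and negative values can be read as non-binding.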
# [2] = molecular target: Fuc(a1-2)Gal(b1-3)[Fuc(a1-4)]GlcNAc
# Outline: as §1
# [3] = molecular target: Fuc(a1-2)Gal(b1-3)[Fuc(a1-4)]GlcNAc(b1-2)Man(a1-3)[Fuc(a1-2)Gal(b1-3)[Fuc(a1-4)]GlcNAc(b1-2)Man(a1-6)]Man(b1-4)GlcNAc(b1-4)GlcNAc
# Outline: as §1
# [4] = molecular target: Fuc(a1-2)Gal(b1-3)[Fuc(a1-4)]GlcNAc(b1-2)Man(a1-6)[Fuc(a1-2)Gal(b1-3)[Fuc(a1-4)]GlcNAc(b1-2)Man(a1-3)]Man(b1-4)GlcNAc(b1-4)[Fuc(a1-6)]GlcNAc
# Outline: as §1
# [5] = molecular target: Fuc(a1-2)Gal(b1-4)[Fuc(a1-3)]GlcNAc(b1-2)Man(a1-6)[Fuc(a1-2)Gal(b1-4)[Fuc(a1-3)]GlcNAc(b1-2)Man(a1-3)]Man(b1-4)GlcNAc(b1-4)[Fuc(a1-6)]GlcNAc
# Outline: as §1
# [6] = molecular target: Fuc(a1-2)Gal(b1-4)[Fuc(a1-3)]GlcNAc(b1-3)Gal(b1-4)[Fuc(a1-3)]GlcNAc(b1-3)Gal(b1-4)[Fuc(a1-3)]GlcNAc
# Outline: as §1
# [7] = molecular target: Fuc(a1-2)Gal(b1-4)[Fuc(a1-3)]GlcNAc(b1-3)GalNAc
# Outline: as §1
# Fuc(a1-2)[Gal(a1-3)]Gal = molecular target: Fuc(a1-2)[Gal(a1-3)]Gal
# Outline: as §1
# [8] = molecular target: Fuc(a1-2)[Gal(a1-3)]Gal(b1-4)GlcNAc(b1-2)Man(a1-3)[Fuc(a1-2)[Gal(a1-3)]Gal(b1-4)GlcNAc(b1-2)Man(a1-6)]Man(b1-4)GlcNAc(b1-4)GlcNAc
# Outline: as §1
# [9] = molecular target: Fuc(a1-2)[GalNAc(a1-4)]Gal(b1-4)GlcNAc
# Outline: as §1
# [10] = molecular target: Fuc(a1-3)[Gal(b1-4)]GlcNAc(b1-2)Man(a1-3)[Fuc(a1-3)[Gal(b1-4)]GlcNAc(b1-2)Man(a1-6)]Man(b1-4)GlcNAc(b1-4)[Fuc(a1-6)]GlcNAc
# Outline: as §1
# [11] = molecular target: Fuc(a1-3)[Gal(b1-4)]GlcNAc(b1-3)GalNAc
# Outline: as §1
# [12] = molecular target: Fuc(a1-3)[Gal3S(b1-4)]GlcNAc
# Outline: as §1
# [13] = molecular target: Gal(a1-3)Gal(b1-4)[Fuc(a1-3)]GlcNAc(b1-2)Man(a1-3)[Gal(a1-3)Gal(b1-4)[Fuc(a1-3)]GlcNAc(b1-2)Man(a1-6)]Man(b1-4)GlcNAc(b1-4)GlcNAc
# Outline: as §1
# Gal(b1-2)Gal = molecular target: Gal(b1-2)Gal
# Outline: as §1
# [14] = molecular target: Gal(b1-3)GalNAc(b1-3)Gal(a1-4)Gal(b1-4)Glc
# Outline: as §1
# [15] = molecular target: Gal(b1-3)[Fuc(a1-4)]GlcNAc(b1-3)Gal(b1-3)[Fuc(a1-4)]GlcNAc
# Outline: as §1
# [16] = molecular target: Gal(b1-4)GlcNAc(b1-2)Man(a1-3)[Gal(b1-4)GlcNAc(b1-2)Man(a1-6)]Man(b1-4)GlcNAc(b1-4)GlcNAc
# Outline: as §1
# [17] = molecular target: Gal(b1-4)GlcNAc(b1-2)Man(a1-3)[GlcNAc(b1-2)Man(a1-6)]Man(b1-4)GlcNAc(b1-4)GlcNAc
# Outline: as §1
# [18] = molecular target: Gal(b1-4)GlcNAc(b1-2)Man(a1-3)[Man(a1-6)]Man(b1-4)GlcNAc(b1-4)GlcNAc
# Outline: as §1
# Gal3S6S(b1-4)GlcNAc = molecular target: Gal3S6S(b1-4)GlcNAc
# Outline: as §1
# Gal6P(b1-4)GlcNAc = molecular target: Gal6P(b1-4)GlcNAc
# Outline: as §1
# GalNAc(a1-3)Gal = molecular target: GalNAc(a1-3)Gal
# Outline: as §1
# GalNAc(b1-3)Gal = molecular target: GalNAc(b1-3)Gal
# Outline: as §1
# GalNAc(b1-4)Gal(b1-4)Glc = molecular target: GalNAc(b1-4)Gal(b1-4)Glc
# Outline: as §1
# [19] = molecular target: Glc(a1-4)Glc(a1-4)Glc(a1-4)Glc
# Outline: as §1
# [20] = molecular target: GlcNAc(a1-4)Gal(b1-4)GalNAc
# Outline: as §1
# GlcNAc(b1-3)Gal = molecular target: GlcNAc(b1-3)Gal
# Outline: as §1
# [21] = molecular target: GlcNAc(b1-3)[GlcNAc(b1-4)][GlcNAc(b1-6)]GlcNAc
# Outline: as §1
# Kdn(a2-6)Gal(b1-4)GlcNAc = molecular target: Kdn(a2-6)Gal(b1-4)GlcNAc
# Outline: as §1
# Man(a1-2)Man(a1-3)Man = molecular target: Man(a1-2)Man(a1-3)Man
# Outline: as §1
# [22] = molecular target: Neu5Ac(a2-3)Gal(b1-3)GalNAc(b1-4)[Neu5Ac(a2-3)]Gal(b1-4)Glc
# Outline: as §1
# [23] = molecular target: Neu5Ac(a2-3)Gal(b1-3)[Fuc(a1-4)]GlcNAc
# Outline: as §1
# [24] = molecular target: Neu5Ac(a2-3)Gal(b1-3)[Neu5Ac(a2-3)Gal(b1-4)]GlcNAc
# Outline: as §1
# [25] = molecular target: Neu5Ac(a2-3)Gal(b1-4)GlcNAc
# Outline: as §1
# [26] = molecular target: Neu5Ac(a2-3)Gal(b1-4)GlcNAc(b1-2)Man(a1-3)[GlcNAc(b1-2)Man(b1-4)GlcNAc(b1-2)Man(a1-6)]Man(b1-4)GlcNAc(b1-4)GlcNAc
# Outline: as §1
# [27] = molecular target: Neu5Ac(a2-3)Gal(b1-4)[Fuc(a1-3)]GlcNAc6S
# Outline: as §1
# [28] = molecular target: Neu5Ac(a2-3)Gal6S(b1-4)GlcNAc
# Outline: as §1
# [29] = molecular target: Neu5Ac(a2-3)[GalNAc(b1-4)]Gal(b1-4)GlcNAc(b1-3)GalNAc
# Outline: as §1
# Neu5Ac(a2-6)Gal(b1-4)Glc = molecular target: Neu5Ac(a2-6)Gal(b1-4)Glc
# Outline: as §1
# [30] = molecular target: Neu5Ac(a2-6)Gal(b1-4)GlcNAc(b1-2)Man(a1-3)[GlcNAc(b1-2)Man(a1-6)]Man(b1-4)GlcNAc(b1-4)GlcNAc
# Outline: as §1
# [31] = molecular target: Neu5Ac(a2-6)Gal(b1-4)GlcNAc(b1-3)Gal(b1-4)GlcNAc(b1-3)Gal(b1-4)GlcNAc
# Outline: as §1
# [32] = molecular target: Neu5Ac(a2-6)GlcNAc(b1-4)GlcNAc
# Outline: as §1
# [33] = molecular target: Neu5Ac(a2-8)Neu5Ac(a2-8)Neu5Ac
# Outline: as §1
# Neu5Ac(b2-6)GalNAc = molecular target: Neu5Ac(b2-6)GalNAc
# Outline: as §1
# [34] = molecular target: Neu5Gc(b2-6)Gal(b1-4)GlcNAc
# Outline: as §1
binder,measurement,setting,value
B1,glycan array binding signal (z-score),[1],0.314
same,glycan array binding signal (z-score),[2],5.05
same,glycan array binding signal (z-score),[3],10.7
same,glycan array binding signal (z-score),[4],3.12
same,glycan array binding signal (z-score),[5],3.12
same,glycan array binding signal (z-score),[6],0.054
same,glycan array binding signal (z-score),[7],-0.317
same,glycan array binding signal (z-score),Fuc(a1-2)[Gal(a1-3)]Gal,-0.612
same,glycan array binding signal (z-score),[8],1.69
same,glycan array binding signal (z-score),[9],-0.304
same,glycan array binding signal (z-score),[10],2.81
same,glycan array binding signal (z-score),[11],-0.209
same,glycan array binding signal (z-score),[12],0.479
same,glycan array binding signal (z-score),[13],3.62
same,glycan array binding signal (z-score),Gal(b1-2)Gal,-0.402
same,glycan array binding signal (z-score),[14],-0.44
same,glycan array binding signal (z-score),[15],-0.366
same,glycan array binding signal (z-score),[16],-0.682
same,glycan array binding signal (z-score),[17],-0.567
same,glycan array binding signal (z-score),[18],1.08
same,glycan array binding signal (z-score),Gal3S6S(b1-4)GlcNAc,0.386
same,glycan array binding signal (z-score),Gal6P(b1-4)GlcNAc,-0.017
same,glycan array binding signal (z-score),GalNAc(a1-3)Gal,0.67
same,glycan array binding signal (z-score),GalNAc(b1-3)Gal,-0.664
same,glycan array binding signal (z-score),GalNAc(b1-4)Gal(b1-4)Glc,1.79
same,glycan array binding signal (z-score),[19],3.56
same,glycan array binding signal (z-score),[20],2.68
same,glycan array binding signal (z-score),GlcNAc(b1-3)Gal,-0.607
same,glycan array binding signal (z-score),[21],2.8
same,glycan array binding signal (z-score),Kdn(a2-6)Gal(b1-4)GlcNAc,-0.606
same,glycan array binding signal (z-score),Man(a1-2)Man(a1-3)Man,-0.123
same,glycan array binding signal (z-score),[22],-0.502
same,glycan array binding signal (z-score),[23],-0.529
same,glycan array binding signal (z-score),[24],-0.763
same,glycan array binding signal (z-score),[25],-0.209
same,glycan array binding signal (z-score),[26],-0.74
same,glycan array binding signal (z-score),[27],-0.736
same,glycan array binding signal (z-score),[28],-0.312
same,glycan array binding signal (z-score),[29],-0.294
same,glycan array binding signal (z-score),Neu5Ac(a2-6)Gal(b1-4)Glc,0.446
same,glycan array binding signal (z-score),[30],-0.496
same,glycan array binding signal (z-score),[31],0.122
same,glycan array binding signal (z-score),[32],-0.032
same,glycan array binding signal (z-score),[33],-0.49
same,glycan array binding signal (z-score),Neu5Ac(b2-6)GalNAc,-0.503
same,glycan array binding signal (z-score),[34],-0.654
